A selection follows.
aSyn UTR act: Activators working through SNCA 5'UTR binding (MLPCN); alpha-synuclein 5'UTR reporter, activators screen; activity score, % (tested at 7.5 µM), hits read low; 300,000 tested, 7.1% active; AID 1814; in the data active = activity score below about -60%
* = called active by the depositor.

SMILES | aSyn UTR act
COc1ccc2c(c1)OC/C(=C/c1cccs1)C2=O | -151*
Cc1cccc(-n2nnc(C(=O)N3CCc4ccccc4C3)c2N)c1 | -71*
Cc1ccc2nc(Nc3nc(CSc4nc5ccccc5s4)cc(=O)[nH]3)nc(C)c2c1 | 61
Nc1ccc2nc(SCc3cccc(F)c3)sc2c1 | -139*
O=C(Nc1cccc(Cl)c1)Nc1cccc(Cl)c1 | -137*
COc1ccc(Nc2sc(C(=O)Nc3cccc(Cl)c3)c(N)c2C(=O)Nc2ccccc2OC)cc1 | -67*
CCN(CC)c1ccc(C2=NNC(=O)CC2C)cc1[N+](=O)[O-] (stereo not given) | 98
Cc1c(Cl)cccc1NC(=O)c1cc(-c2ccco2)on1 | -108*
CC(SC1=NCCS1)C(=O)Nc1nnc(-c2ccc(Cl)cc2)s1 (stereo not given) | -63*
CC1CC1C(=O)Nc1ccc(-c2ccccc2)cc1 (stereo not given) | -152*
CN1C(=O)/C(=C\c2ccc(N(C)C)cc2)OC1=S | -67*
CCOc1cc(CNc2ccccc2)cc(Br)c1OCC(=O)NC(C)(C)C | 49
Cn1nnnc1Sc1ncnc2scc(-c3ccc(F)cc3)c12 | -89*
COC(=O)CCC(=O)Nc1nc(-c2ccccc2)cs1 | -65*
CC(C)NC(=O)c1[nH]nc2c1CCc1ccccc1-2 | -165*
Brc1ccccc1/C=N/Nc1ccccn1 | -131*
Cc1csc(NC(=O)c2oc3ccccc3c2C)n1 | -68*
COc1ccccc1NC(=O)Nc1ccc(CC#N)cc1 | -115*
Cc1ccccc1C(=O)NC(CC(C)C)C(=O)OCc1cc(=O)n2cc(Br)ccc2n1 (stereo not given) | -73*
Cc1ccc(NC(=O)OC(C)CNC(=O)Oc2cccc(C)c2)cc1 (stereo not given) | -93*
O=C(Cc1ccccc1)N/N=C/C=C/c1ccccc1[N+](=O)[O-] | -83*
CCOc1ccc(-c2cc(C(=O)N3CCCC3)c3ccccc3n2)cc1 | -68*
Cc1cccc(NC(=O)CCOc2ccccc2)c1 | -74*
CCOC(=O)C(C(=O)OCC)C1N=C(N)N=C2Oc3ccccc3N21 (stereo not given) | -163*
CC(=O)c1cccc(OCc2cc(C(=O)N(C)Cc3cnccn3)no2)c1 | -85*
SMILES | aSyn UTR act
COCCn1cnnc1SCC(=O)Nc1ccccc1C(=O)Nc1ccc2c(c1)OCO2 | -70*
C/C(=N\NC(=O)c1n[nH]c2c1CCC2)c1cccs1 | 107
COc1ccc(CNC(=O)CSc2ccsc2[N+](=O)[O-])cc1 | -117*
O=C(Nc1ccccc1)c1ccn[nH]1 | -191*
Cc1ccc(Nc2nc(-c3cccnc3)nc3ccccc23)cc1 | -95*
CCC(CC)C(=O)Nc1ccc(Nc2ccccc2)cc1 | -100*
Nc1ccc(SC(F)(F)F)cc1 | -70*
COc1ccc(C(=O)CCc2ccccc2)cc1 | -111*
COc1ccc2[nH]c(C(=O)Nc3ccc(C)c(F)c3)cc2c1 | -115*
COc1ccc(/C=C2\CN(Cc3ccccc3)C/C(=C\c3ccc(OC)cc3OC)C2=O)c(OC)c1 | -68*
O=C(COC(=O)c1ccccc1[N+](=O)[O-])c1ccc2c(c1)OCO2 | -187*
C(=C\c1nc(-c2ccncc2)no1)/c1ccccc1 | -132*
CC(=C/c1ccco1)/C=N/N1CCN(c2ccccc2)CC1 | -175*
Cc1ccc(N/N=C/c2ccc3c(c2)OCCO3)cc1Cl | -87*
CC1CCC/C=C/C(=O)c2c(O)cc(O)cc2CC(=O)O1 (stereo not given) | -153*
O=C(CSCC(=O)N1CCCc2ccccc21)Nc1nc(-c2ccccc2)cs1 | -100*
COc1ccccc1N1CCN(S(=O)(=O)CCNC(=O)c2cc(OC)c(OC)c(OC)c2)CC1 | 61
CCn1c(SCC(=O)c2ccc(Cl)cc2)nnc1C(C)C | -76*
O=C(Nc1ccccc1F)C(=O)Nc1cccc2ccccc12 | -119*
C(=N\Nc1nc(-c2ccccc2)cs1)/c1ccncc1 | -230*
c1ccc(-c2nc(-c3nccc4ccccc34)oc2-c2ccccc2)cc1 | -82*
Cc1[nH]n(-c2cccc(Cl)c2)c(=O)c1C=NCC(C)C | -168*
COc1cc(C(C)=O)ccc1OCc1cc(C(=O)N(C)CCC2CCCCO2)no1 (stereo not given) | -188*
CC(C(=O)OCc1nnc(-c2ccccc2)o1)N1C(=O)C2CCCCC2C1=O (stereo not given) | -63*
COc1ccc(O)c(-c2cc(-c3cccs3)[nH]n2)c1 | -125*
SMILES | aSyn UTR act
c1ccc(SCc2cc(-c3ccccc3)no2)cc1 | -143*
CNS(=O)(=O)c1ccc(NC(=O)Nc2cccc(F)c2)cc1 | -89*
CCOC(=O)CC(NC(=O)c1cc2cccc(OC)c2oc1=O)c1ccc(OC)cc1 (stereo not given) | -70*
CCCN1CCC(Oc2cccc(C(=O)NCCc3ccccc3)c2)CC1 | -72*
CC(=O)Nc1ccc(S(=O)(=O)c2ccc([N+](=O)[O-])cc2)cc1 | -72*
Cc1ccc(C)c(CNC(=O)Nc2ccccc2)c1 | -147*
CCCSc1nsc(NC(=O)CCC)n1 | -142*
Cc1cccc(NC(=S)NC(=O)c2ccc(Br)o2)c1C | -74*
COc1cc(/C=C/c2ccc3c(Br)cc(Br)c(O)c3n2)ccc1O | 65
Brc1c(CSc2nc3ccccc3o2)nc2ncccn12 | -118*
O=C(Cc1ccc(Br)cc1)NCc1ccccc1 | -67*
Cc1cc(/C=C2\SC(N)=NC2=O)c(C)n1-c1ccccc1 | -112*
CCCCCCc1cc2cc(C(=O)Nc3cccc(OC)c3)c(=O)oc2cc1O | 63
Cc1cccc(NC(=O)c2ccc(-c3ccccc3[N+](=O)[O-])o2)c1 | -85*
Oc1c(Br)cc(/C=N/Nc2nncc3ccccc23)cc1Br | -109*
O=C(NC1CCCCC1)c1cc(-c2ccc(Cl)cc2)on1 | -115*
Cc1cccc(N(C)C(=O)c2cc3cc4ccc(C)cc4nc3o2)c1 | -605*
O=S(=O)(c1ccccc1F)N1CCN(c2nc3ccccc3s2)CC1 | -116*
Cc1nn2c3c(cnc2c1-c1ccccc1)C(=O)CCC3 | -90*
CSc1ccccc1NC(=O)c1cc(C(C)C)on1 | -143*
Cn1c(=S)[nH]c2sc3c(c2c1=O)CCC(C(C)(C)C)C3 (stereo not given) | -87*
O=C(O)c1ccc(N=Nc2c(O)[nH]c3cc(Cl)ccc23)cc1 | -294*
O=C(NC(=S)Nc1ccccc1F)C1CCCCC1 | -88*
O=C(Nc1ccc2c(c1)OCO2)c1c(F)cccc1F | -125*
C=CC(=O)Oc1ccc(N2Cc3ccccc3C2=O)cc1 | -114*
SMILES | aSyn UTR act
Cc1ccc(/C=N/NC(=O)c2ccc3c(c2)OCCO3)s1 | -118*
CC(=O)Nc1ccc(Nc2ncnc3c2cnn3-c2ccccc2)cc1 | -110*
O=C1NC(c2cccs2)Nc2sc3c(c21)CCCC3 (stereo not given) | -131*
Cc1cc(NC(=O)c2ccc(Cl)cc2)no1 | -107*
CC(=O)c1cc2c(=O)c3ccccc3oc2nc1C | -116*
O=C(CNC(=O)c1ccc(Cl)cc1)c1ccccc1 | -100*
COc1ccc(-c2cc(-c3ccc(Cl)cc3)n[nH]2)c(O)c1 | -202*
COc1ccc2nc(-n3c(O)c(C4=c5ccccc5=NC4=O)[nH]c3=S)sc2c1 | -74*
O=C(/C=C/c1ccco1)Nc1ccc(-c2nc3ccccc3[nH]2)cc1 | 89
Brc1ccc(N=Cc2ccccn2)cc1 | -73*
COC(=O)c1ccsc1NC(=O)CCc1ccccc1 | -109*
Oc1c(N=NC(=S)Nc2ccccc2F)c2ccccc2n1Cc1ccccc1F | 87
O=C1NC(=Nc2ccc(O)cc2)S/C1=C/c1ccco1 | -88*
CC(C)C1N=C(c2ccc3c(c2)OCO3)CC(c2ccccc2O)N1 (stereo not given) | -300*
CCC(=O)Nc1ccc2nc(C3CC3)n(Cc3ccc(C(C)(C)C)cc3)c(=O)c2c1 | -150*
CCOc1cccc(C(=O)NC(=S)Nc2ccccc2)c1 | -184*
Cc1cc(NCc2ccccn2)n2ncc(-c3ccccc3)c2n1 | -155*
CCOC(=O)N1CCN(/C=C(\C#N)c2nc3ccccc3s2)CC1 | -94*
Cc1ccc(C(=O)N/N=C/c2ccc([N+](=O)[O-])s2)cc1 | 108

Screening results: PubChem, Broad Institute
